For one sequence, binding signal results are on record in publication PMC7862700, “An all-to-all approach to the identification of sequence-specific readers for epigenetic DNA modifications on cytosine”.

Holding throughout (assay): DAPPL (digital affinity profiling via proximity ligation, sequencing); 10 mM Tris-HCl pH 7.5, 50 mM NaCl, 1 mM DTT, 4% glycerol, room temperature, 30 min; GST-TFs on glutathione beads, 16-mer random dsDNA library, 0.1% formaldehyde crosslink after washing; high values mean tight binding
One assay addresses T1, FEV (Homo sapiens, UniProt Q99581 1-238).
T1 sequence: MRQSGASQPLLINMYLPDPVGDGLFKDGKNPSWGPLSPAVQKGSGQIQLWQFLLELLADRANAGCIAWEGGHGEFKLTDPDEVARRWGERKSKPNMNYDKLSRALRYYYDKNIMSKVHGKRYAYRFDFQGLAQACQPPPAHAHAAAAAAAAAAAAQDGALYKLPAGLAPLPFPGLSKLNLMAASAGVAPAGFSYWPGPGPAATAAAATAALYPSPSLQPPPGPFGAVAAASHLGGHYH
Particulars: protein: recombinant; tags: N-terminal GST; dsDNA, one strand shown. The essentials: (§1)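 Binding signal is each hexamer's read frequency for a factor divided by its frequency in the tag-only sample. The factors were GST-fused human transcription factors from yeast, captured on glutathione beads, DNA-barcoded and pooled with that sample. Pools were incubated with 200 nmole of a random double-stranded 16-mer DNA library in Tris/NaCl/DTT/glycerol buffer at room temperature for 30 min, then washed, crosslinked with 0.1% formaldehyde, proximity-ligated with BsaI/T4 ligase (1 h, 37 °C), PCR-amplified and sequenced on an Illumina NextSeq500.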

The next assay has as its target ETV5 (Homo sapiens, UniProt P41161 1-510). Particulars: protein: recombinant; tags: N-terminal GST; dsDNA, one strand shown. In a few lines: as §1
The target in another assay is HSF1 (Homo sapiens, UniProt Q00613 1-529). Particulars: protein: recombinant; tags: N-terminal GST; chain copies: 3; dsDNA, one strand shown. The essentials: as §1
For another assay, the target named is T2, SPIC (Homo sapiens, UniProt Q8N5J4 1-248).
T2 sequence: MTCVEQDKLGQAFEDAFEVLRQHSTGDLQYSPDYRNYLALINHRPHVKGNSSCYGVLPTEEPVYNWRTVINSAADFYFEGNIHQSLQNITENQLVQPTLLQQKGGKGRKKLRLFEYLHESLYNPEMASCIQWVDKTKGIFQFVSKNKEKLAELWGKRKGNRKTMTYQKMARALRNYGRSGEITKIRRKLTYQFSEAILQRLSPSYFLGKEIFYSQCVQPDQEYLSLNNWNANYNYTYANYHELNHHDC
Particulars: protein: recombinant; tags: N-terminal GST; dsDNA, one strand shown. The essentials: as §1

In the next assay the target is ELF4 (Homo sapiens, UniProt Q99607 1-663). Particulars: protein: recombinant; tags: N-terminal GST; dsDNA, one strand shown. The essentials: as §1
The next assay concerns the target T3, ELK4 (Homo sapiens, UniProt P28324-2 1-405).
T3 sequence: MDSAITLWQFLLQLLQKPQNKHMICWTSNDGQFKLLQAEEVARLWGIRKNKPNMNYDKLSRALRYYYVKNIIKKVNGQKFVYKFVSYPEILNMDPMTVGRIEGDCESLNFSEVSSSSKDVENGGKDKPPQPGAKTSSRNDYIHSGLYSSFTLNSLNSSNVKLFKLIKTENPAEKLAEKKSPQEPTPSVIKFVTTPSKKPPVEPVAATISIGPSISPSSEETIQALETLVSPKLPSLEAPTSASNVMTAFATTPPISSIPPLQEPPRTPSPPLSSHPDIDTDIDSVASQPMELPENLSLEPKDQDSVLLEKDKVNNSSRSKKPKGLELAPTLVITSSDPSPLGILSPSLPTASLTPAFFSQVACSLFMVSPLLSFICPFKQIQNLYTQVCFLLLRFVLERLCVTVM
Particulars: protein: recombinant; tags: N-terminal GST; dsDNA, one strand shown. In a few lines: as §1

A further assay deals with T4, ETV2 (Homo sapiens, UniProt O00321 1-342).
T4 sequence: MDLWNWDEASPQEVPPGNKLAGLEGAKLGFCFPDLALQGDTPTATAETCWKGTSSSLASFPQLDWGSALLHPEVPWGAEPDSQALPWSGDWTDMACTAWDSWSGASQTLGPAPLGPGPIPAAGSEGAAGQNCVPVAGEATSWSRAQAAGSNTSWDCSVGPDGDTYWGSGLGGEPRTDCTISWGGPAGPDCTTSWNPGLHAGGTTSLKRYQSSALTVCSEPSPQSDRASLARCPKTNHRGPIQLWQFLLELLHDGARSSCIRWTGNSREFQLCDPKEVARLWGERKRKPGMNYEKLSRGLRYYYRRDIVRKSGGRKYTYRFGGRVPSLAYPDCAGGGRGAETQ
Particulars: protein: recombinant; tags: N-terminal GST; dsDNA, one strand shown. The essentials:
as §1

Another assay concerns the target T5, ELF3 (Homo sapiens, UniProt P78545 1-371).
T5 sequence: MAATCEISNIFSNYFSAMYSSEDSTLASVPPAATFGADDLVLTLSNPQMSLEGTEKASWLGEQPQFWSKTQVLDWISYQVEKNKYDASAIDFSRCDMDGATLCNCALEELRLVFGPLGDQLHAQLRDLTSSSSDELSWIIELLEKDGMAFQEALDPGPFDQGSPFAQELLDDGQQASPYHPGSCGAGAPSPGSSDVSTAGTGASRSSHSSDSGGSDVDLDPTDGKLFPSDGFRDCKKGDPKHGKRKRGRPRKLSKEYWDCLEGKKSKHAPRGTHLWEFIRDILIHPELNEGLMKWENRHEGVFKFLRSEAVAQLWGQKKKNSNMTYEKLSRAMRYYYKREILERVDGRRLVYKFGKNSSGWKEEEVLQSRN
Particulars: protein: recombinant; tags: N-terminal GST; dsDNA, one strand shown. The essentials:
as §1

The target in the next assay is CRX (Homo sapiens, UniProt O43186 1-299). Particulars: protein: recombinant; tags: N-terminal GST; dsDNA, one strand shown. In a few lines: as §1
Another assay addresses ETV1 (Homo sapiens, UniProt P50549 1-477). Particulars: protein: recombinant; tags: N-terminal GST; dsDNA, one strand shown. In a few lines:
as §1

A further assay concerns the target T6, ERF (Homo sapiens, UniProt P50548 1-548).
T6 sequence: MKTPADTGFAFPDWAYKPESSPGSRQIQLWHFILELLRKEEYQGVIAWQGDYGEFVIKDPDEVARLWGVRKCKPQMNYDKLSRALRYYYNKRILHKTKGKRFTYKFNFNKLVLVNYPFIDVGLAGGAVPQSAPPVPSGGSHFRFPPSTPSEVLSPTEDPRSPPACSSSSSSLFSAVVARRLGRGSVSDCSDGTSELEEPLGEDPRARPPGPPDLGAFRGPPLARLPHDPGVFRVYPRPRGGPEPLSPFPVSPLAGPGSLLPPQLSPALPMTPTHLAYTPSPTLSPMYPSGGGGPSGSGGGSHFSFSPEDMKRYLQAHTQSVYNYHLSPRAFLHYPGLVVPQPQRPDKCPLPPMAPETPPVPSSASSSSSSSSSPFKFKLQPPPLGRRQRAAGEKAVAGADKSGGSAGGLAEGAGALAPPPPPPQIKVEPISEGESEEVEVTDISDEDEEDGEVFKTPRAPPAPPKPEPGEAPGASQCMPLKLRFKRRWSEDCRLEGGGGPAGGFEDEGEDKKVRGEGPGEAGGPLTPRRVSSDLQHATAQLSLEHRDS
Particulars: protein: recombinant; tags: N-terminal GST; dsDNA, one strand shown. The essentials: as §1

The next assay has as its target T7, ETV3L (Homo sapiens, UniProt Q6ZN32 1-361).
T7 sequence: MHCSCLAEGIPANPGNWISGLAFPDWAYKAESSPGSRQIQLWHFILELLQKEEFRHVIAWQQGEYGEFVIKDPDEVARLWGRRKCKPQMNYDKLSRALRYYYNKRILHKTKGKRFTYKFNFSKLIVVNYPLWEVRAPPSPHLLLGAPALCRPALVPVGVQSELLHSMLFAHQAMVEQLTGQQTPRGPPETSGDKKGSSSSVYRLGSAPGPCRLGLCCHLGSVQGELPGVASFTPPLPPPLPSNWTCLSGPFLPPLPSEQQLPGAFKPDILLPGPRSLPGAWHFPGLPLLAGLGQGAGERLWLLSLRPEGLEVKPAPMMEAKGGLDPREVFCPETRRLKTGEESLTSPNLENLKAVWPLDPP
Particulars: protein: recombinant; tags: N-terminal GST; dsDNA, one strand shown. In a few lines: as §1

The target of another assay is T8, ETS2 (Homo sapiens, UniProt P15036 1-469).
T8 sequence: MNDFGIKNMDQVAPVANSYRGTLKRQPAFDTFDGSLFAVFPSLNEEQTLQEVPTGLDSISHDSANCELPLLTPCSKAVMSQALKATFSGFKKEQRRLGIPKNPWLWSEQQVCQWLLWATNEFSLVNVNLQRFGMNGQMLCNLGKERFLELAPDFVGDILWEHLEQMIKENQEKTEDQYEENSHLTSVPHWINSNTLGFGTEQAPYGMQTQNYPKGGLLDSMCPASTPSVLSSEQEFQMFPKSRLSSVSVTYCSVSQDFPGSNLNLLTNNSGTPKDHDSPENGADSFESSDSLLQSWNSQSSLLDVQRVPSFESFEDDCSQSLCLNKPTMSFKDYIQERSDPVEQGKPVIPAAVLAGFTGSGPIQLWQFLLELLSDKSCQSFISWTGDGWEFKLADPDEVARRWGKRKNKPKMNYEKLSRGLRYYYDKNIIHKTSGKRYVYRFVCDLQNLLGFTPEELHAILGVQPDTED
Particulars: protein: recombinant; tags: N-terminal GST; dsDNA, one strand shown. The essentials:
as §1

In another assay the target is T9, SPDEF (Homo sapiens, UniProt O95238 1-335).
T9 sequence: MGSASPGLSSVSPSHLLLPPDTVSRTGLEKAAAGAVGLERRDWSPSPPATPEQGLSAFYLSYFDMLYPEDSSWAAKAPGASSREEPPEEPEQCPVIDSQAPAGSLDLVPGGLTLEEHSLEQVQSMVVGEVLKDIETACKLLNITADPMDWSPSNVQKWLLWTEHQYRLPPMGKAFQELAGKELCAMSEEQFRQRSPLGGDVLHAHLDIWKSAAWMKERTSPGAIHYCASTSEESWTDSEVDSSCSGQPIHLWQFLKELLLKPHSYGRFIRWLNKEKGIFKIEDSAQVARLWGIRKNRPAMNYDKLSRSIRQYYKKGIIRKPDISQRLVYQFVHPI
Particulars: protein: recombinant; tags: N-terminal GST; dsDNA, one strand shown. The essentials: as §1

In the next assay the target is T10, ETV7 (Homo sapiens, UniProt Q9Y603 1-341).
T10 sequence: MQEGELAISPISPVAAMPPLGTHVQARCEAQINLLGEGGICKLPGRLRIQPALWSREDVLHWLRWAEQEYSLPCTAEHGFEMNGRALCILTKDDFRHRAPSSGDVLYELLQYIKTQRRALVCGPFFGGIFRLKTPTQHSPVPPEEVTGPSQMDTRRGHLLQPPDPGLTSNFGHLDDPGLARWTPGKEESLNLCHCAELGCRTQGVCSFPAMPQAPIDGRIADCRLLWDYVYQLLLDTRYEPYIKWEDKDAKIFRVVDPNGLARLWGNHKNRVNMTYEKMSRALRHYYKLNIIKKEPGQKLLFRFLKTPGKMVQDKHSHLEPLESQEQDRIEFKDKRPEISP
Particulars: protein: recombinant; tags: N-terminal GST; dsDNA, one strand shown. The essentials: as §1

Another assay deals with T11, ELF5 (Homo sapiens, UniProt Q9UKW6-2 1-255).
T11 sequence: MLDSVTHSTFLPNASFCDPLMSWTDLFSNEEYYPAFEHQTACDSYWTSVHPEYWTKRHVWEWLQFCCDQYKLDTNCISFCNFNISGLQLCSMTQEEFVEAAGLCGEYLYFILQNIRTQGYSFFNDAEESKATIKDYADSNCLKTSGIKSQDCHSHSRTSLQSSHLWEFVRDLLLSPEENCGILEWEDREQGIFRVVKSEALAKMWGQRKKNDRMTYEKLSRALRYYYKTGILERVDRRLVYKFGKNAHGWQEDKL
Particulars: protein: recombinant; tags: N-terminal GST; dsDNA, one strand shown. The essentials: as §1

Another assay concerns the target T12, ETV3 (Homo sapiens, UniProt P41162-2 1-143).
T12 sequence: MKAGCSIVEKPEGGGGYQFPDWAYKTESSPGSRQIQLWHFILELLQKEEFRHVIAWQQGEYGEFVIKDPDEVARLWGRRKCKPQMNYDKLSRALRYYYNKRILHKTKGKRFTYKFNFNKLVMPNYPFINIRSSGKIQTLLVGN
Particulars: protein: recombinant; tags: N-terminal GST; dsDNA, one strand shown. In a few lines: as §1

Another assay addresses ETV6 (Homo sapiens, UniProt P41212 1-452). Particulars: protein: recombinant; tags: N-terminal GST; dsDNA, one strand shown. The essentials:
as §1

Chain of CRX (O43186 whole entry): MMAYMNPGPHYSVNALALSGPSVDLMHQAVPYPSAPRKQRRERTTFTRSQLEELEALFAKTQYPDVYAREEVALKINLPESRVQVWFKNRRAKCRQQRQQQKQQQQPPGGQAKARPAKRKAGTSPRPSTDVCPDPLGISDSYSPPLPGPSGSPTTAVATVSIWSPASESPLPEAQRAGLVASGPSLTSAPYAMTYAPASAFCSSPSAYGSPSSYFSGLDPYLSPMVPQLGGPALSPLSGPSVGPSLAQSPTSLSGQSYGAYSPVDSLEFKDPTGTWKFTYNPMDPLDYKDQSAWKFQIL
Chain of ETV1 (P50549 whole entry): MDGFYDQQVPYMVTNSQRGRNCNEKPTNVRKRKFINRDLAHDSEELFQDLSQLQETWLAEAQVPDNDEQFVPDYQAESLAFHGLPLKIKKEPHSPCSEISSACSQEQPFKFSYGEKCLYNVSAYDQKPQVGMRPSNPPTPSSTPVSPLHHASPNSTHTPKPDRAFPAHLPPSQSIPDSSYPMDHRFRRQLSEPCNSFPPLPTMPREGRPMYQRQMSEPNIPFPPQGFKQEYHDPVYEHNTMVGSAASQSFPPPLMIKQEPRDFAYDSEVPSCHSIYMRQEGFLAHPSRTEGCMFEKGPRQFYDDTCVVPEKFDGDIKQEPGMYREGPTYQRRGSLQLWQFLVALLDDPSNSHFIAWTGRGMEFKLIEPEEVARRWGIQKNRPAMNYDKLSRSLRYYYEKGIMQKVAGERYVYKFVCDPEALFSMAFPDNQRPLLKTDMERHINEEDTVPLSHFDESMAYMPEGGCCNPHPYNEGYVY
Chain of ELF4 (Q99607 whole entry): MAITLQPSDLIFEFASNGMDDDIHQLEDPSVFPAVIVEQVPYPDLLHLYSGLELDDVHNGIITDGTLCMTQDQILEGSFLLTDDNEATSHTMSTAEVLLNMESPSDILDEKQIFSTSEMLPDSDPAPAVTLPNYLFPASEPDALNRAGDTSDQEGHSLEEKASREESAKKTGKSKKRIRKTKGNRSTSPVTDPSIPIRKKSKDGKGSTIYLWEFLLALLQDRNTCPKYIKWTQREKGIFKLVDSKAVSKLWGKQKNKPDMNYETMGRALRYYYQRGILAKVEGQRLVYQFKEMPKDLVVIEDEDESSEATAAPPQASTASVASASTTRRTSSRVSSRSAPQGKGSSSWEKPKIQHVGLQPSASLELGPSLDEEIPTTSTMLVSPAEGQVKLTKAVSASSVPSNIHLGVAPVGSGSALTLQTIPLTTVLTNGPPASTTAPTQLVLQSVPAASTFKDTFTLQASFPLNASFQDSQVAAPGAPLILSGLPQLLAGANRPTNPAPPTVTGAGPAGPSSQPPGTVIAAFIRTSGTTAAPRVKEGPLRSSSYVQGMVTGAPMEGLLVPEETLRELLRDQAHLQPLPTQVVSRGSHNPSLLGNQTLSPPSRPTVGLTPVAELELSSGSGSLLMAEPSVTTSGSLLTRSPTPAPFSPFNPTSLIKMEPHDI
Chain of HSF1 (Q00613 whole entry): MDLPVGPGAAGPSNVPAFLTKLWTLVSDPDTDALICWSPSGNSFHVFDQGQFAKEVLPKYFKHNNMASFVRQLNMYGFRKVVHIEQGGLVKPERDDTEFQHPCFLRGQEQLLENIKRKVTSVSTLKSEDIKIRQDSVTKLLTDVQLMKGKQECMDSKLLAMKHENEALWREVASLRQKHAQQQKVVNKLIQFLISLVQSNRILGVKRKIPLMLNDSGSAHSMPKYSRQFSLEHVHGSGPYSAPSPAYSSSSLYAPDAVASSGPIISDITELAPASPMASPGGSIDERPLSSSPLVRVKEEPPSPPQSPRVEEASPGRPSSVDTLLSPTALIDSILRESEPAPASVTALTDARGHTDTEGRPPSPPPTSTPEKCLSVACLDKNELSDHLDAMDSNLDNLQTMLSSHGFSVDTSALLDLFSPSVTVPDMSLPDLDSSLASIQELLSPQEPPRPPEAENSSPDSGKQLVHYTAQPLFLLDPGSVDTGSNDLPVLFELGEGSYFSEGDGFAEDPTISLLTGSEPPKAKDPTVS
Chain of ETV5 (P41161 whole entry): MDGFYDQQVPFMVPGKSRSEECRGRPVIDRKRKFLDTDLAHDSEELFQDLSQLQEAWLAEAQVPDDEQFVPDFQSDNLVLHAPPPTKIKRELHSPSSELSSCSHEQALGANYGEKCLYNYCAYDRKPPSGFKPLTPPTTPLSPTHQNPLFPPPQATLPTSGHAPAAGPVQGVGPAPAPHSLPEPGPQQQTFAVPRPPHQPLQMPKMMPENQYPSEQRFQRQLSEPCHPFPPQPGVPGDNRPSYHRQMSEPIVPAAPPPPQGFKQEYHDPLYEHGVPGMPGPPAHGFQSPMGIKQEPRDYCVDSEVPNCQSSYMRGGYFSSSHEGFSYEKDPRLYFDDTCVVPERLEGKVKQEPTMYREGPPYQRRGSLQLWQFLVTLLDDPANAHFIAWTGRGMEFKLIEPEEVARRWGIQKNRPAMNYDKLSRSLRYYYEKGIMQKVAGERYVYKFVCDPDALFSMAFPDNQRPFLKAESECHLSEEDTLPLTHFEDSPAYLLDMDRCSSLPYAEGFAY
Chain of ETV6 (P41212 whole entry): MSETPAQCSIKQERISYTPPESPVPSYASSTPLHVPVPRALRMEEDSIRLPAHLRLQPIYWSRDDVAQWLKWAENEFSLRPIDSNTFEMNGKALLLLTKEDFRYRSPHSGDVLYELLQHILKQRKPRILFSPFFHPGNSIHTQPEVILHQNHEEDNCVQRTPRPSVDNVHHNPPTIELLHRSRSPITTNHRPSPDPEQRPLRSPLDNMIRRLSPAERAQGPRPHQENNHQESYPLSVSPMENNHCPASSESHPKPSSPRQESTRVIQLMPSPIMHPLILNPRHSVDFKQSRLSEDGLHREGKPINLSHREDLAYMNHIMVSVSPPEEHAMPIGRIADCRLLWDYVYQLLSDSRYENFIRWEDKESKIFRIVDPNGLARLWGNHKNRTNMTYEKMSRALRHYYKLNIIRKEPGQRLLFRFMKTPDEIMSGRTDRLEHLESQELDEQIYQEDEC

In the case of TCTTAG, the binding signal is 1.16 fold enrichment (6-mer frequency, TF over GST control) with FEV; 1.21 fold enrichment (6-mer frequency, TF over GST control) with ETV5; 1.5 fold enrichment (6-mer frequency, TF over GST control) in the assay with HSF1; 1.36 fold enrichment (6-mer frequency, TF over GST control) in the assay with SPIC; 1.3 fold enrichment (6-mer frequency, TF over GST control) with ELF4; 1.21 fold enrichment (6-mer frequency, TF over GST control) with ELK4. The binding signal was 1.26 fold enrichment (6-mer frequency, TF over GST control) with ETV2; 1.29 fold enrichment (6-mer frequency, TF over GST control) in the assay with ELF3; 1.86 fold enrichment (6-mer frequency, TF over GST control) with CRX; 1.25 fold enrichment (6-mer frequency, TF over GST control) with ETV1; 1.21 fold enrichment (6-mer frequency, TF over GST control) with ERF; 1.35 fold enrichment (6-mer frequency, TF over GST control) with ETV3L. The binding signal with ETS2 was 1.13 fold enrichment (6-mer frequency, TF over GST control); in the assay with SPDEF, 1.24 fold enrichment (6-mer frequency, TF over GST control); with ETV7 it was 1.18 fold enrichment (6-mer frequency, TF over GST control); with ELF5, 1.21 fold enrichment (6-mer frequency, TF over GST control); in the assay with ETV3 it was 1.2 fold enrichment (6-mer frequency, TF over GST control); in the assay with ETV6, 1.19 fold enrichment (6-mer frequency, TF over GST control).
